{"source": "PubChem BioAssay (NCI)", "note": "“And” between values parts separate entries of the source, which are not always exact repeats. Identical values can stand only once. This is part of a sample that, as a whole, favours compounds with a hit. Of some 83,000 tested, about 20% had one in any assay.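 The endpoint reported here, percent growth, reads 100 for growth as untreated, 0 for no net growth and -100 for all cells dead.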 A number with no mark means an inactive call. The source made the active and inactive calls. The calls were made as follows: active = growth percent below 10; inactive = the rest.", "data": [{"system": "HL-60(TB) leukemia", "assay": "NCI-60 one-dose screen, 48 h (100 = growth as untreated, 0 = no growth, -100 = all killed)", "conditions": "10 µM unless noted", "values": [{"smiles": "CCOc1cc(CCNS(=O)(=O)c2ccc(C)cc2)c(C(C)=O)cc1OCC", "growth": "46.5% [100 µM]"}, {"smiles": "COc1ccc2c(c1)C1(C(=O)N2)C(C#N)=C(c2ccccc2)Nc2c1c(-c1ccccc1)nn2-c1ccccc1", "note": "(centres undefined)", "growth": "3.96% (active)"}, {"smiles": "COc1cc(/C=C/C(C)=O)ccc1O", "growth": "81% and 77.8%"}, {"smiles": "Nc1nc2ccc(-c3nc4ccc5[nH]ncc5c4c4c3CCCC4)cc2s1", "growth": "94.7%"}, {"smiles": "O=c1nc2c(-c3nc4ccccc4s3)n[nH]n2c2sc3c(c12)CCCC3", "growth": "99.4%"}, {"smiles": "COc1cc(CN(CCC(O)N2CCCC2=O)Cc2ccc3c(c2)OCO3)cc(OC)c1OC", "note": "(centres undefined)", "growth": "90.6%"}, {"smiles": "Nc1nc(Cl)nc2c1ncn2C1OC(CO)C(O)C1O", "note": "(centres undefined)", "growth": "-20.7% (active) and -3.23% (active)"}, {"smiles": "COc1cc(NC(=O)C#Cc2ccccc2)c(OC)cc1Cl", "growth": "42.7%"}, {"smiles": "CCOC(=O)N(O)c1ccc(/C=C/c2ccccc2)cc1", "growth": "61.1% and 43.9%"}, {"smiles": "COc1cc(OC)c(/C=C/C(=O)c2c(OC)cc(OC)cc2OC)c(OC)c1", "growth": "-25.1% (active)"}, {"smiles": "CC(C)[C@@H]1CC[C@@H]2[C@@H]1[C@H](OC(=O)/C=C/c1ccccc1)[C@]1(C(C)C)C[C@@H](OC(=O)CO)[C@@]2(C)O1", "growth": "84.6%"}, {"smiles": "COc1ccccc1NC(=O)N=Nc1c(O)[nH]c2ccccc12", "growth": "93.8%"}, {"smiles": "Cc1cc2c(O)c(-c3cccc(Cl)c3)c3sc(=O)oc3c2cc1C", "growth": "23.2%"}, {"smiles": "COc1cc(CNC(=O)/C=C/C=C/c2ccc3c(c2)OCO3)ccc1OCc1cn(-c2ccc(C)c(C)c2)nn1", "growth": "84.4%"}, {"smiles": "COc1ccc(Cc2nc3cc(OC)c(OC)cc3c(=O)[nH]2)cc1", "growth": "16.4%"}, {"smiles": "COc1ccc2nc(-c3ccc(Cl)cc3)cc(-c3nnc(SCC(=O)Nc4ccc(/C(C)=N\\O)cc4)o3)c2c1", "growth": "61.9%"}, {"smiles": "O=C(CC12CC3CC(CC(C3)C1)C2)NCCOCCOCCNC(=O)c1cc2c(o1)C(=O)c1ccccc1C2=O", "growth": "-16% (active)"}, {"smiles": "COC(=O)c1ccc(NC(=O)CSc2nc3ccccc3c(=O)n2-c2ccccc2)cc1", "growth": "93.2%"}, {"smiles": "CCOC(=O)N1CCN(CCCCOc2ccc(C(C)(C)CC)cc2)CC1", "growth": "79.1%"}, {"smiles": "CCOC(=O)N/N=C/c1ccc(OC)c(OC)c1", "growth": "108%"}, {"smiles": "CCN1C(=O)N(CC)C2C1NN=c1s/c(=C\\c3cccnc3)c(=O)n12", "note": "(centres undefined)", "growth": "-27.5% (active)"}, {"smiles": "c1ccc(-c2nnn(-c3ccccc3)n2)cc1", "growth": "88.9%"}, {"smiles": "COc1cccc(-c2nn(-c3ccccc3)cc2-c2ccnc(NCCCNC(=O)c3ccc(F)cc3)c2)c1", "growth": "19.3%"}, {"smiles": "S=C(S)NCCc1c[nH]c2ccccc12", "growth": "91.4%"}, {"smiles": "Cc1cc(C)c(N)c(Br)c1", "growth": "97.9% and 69%"}, {"smiles": "CN(C)CCCn1c(=O)c2ccccc2c2cnc3[nH]ccc3c21", "growth": "5.9% (active)"}, {"smiles": "O=C1OC2(c3ccccc31)c1ccc(O)c(O)c1Oc1c2ccc(O)c1O", "growth": "98.6% and 117%"}, {"smiles": "COC(=O)[C@]1(C)CCC[C@]2(C)[C@H]3C[C@H]4C(C(C)C)=C[C@]3(CC[C@H]21)[C@H]1[C@@H]4[C@@H](OCCC#N)CC[C@@H]1OCCC#N", "growth": "2.28% (active)"}, {"smiles": "Cc1ccc(C)c2c1C(=O)OC2=O", "growth": "29.7%"}, {"smiles": "N#CC(C#N)=C1NC(c2ccccc2)=C(c2ccccc2)C(c2ccccc2Cl)=C1C#N", "growth": "79.2%"}, {"smiles": "CCCCCCCCN=C(NCCCCCCCC)SCc1cccc2ccccc12", "growth": "-43.4% (active)"}, {"smiles": "Cc1ccc2c3c(c(=O)[nH]c2c1)C1(C(C#N)=C(N)O3)c2cc(Br)ccc2-c2ccc(Br)cc21", "growth": "83.7%"}, {"smiles": "C#CC(C)(O)c1ccc(Cl)cc1", "note": "(centres undefined)", "growth": "109%"}, {"smiles": "O=[N+]([O-])c1ccc(Sc2ccncn2)c([N+](=O)[O-])c1", "growth": "16.8%"}, {"smiles": "O=C(Nc1nc2c(s1)CCc1c-2c(Br)n(Cc2ccccc2)c1Br)c1ccccc1", "growth": "84.3%"}, {"smiles": "Cn1ccnc1C(=O)/C=C/c1ccc(CC(=O)Nc2ccc(C(F)(F)F)cc2)cc1", "growth": "-2.06% (active)"}, {"smiles": "CC12CCC(C(=O)CC1=O)C2(C)C", "note": "(centres undefined)", "growth": "71.5% and 93.6%"}, {"smiles": "Nc1nc2c(c3cnccc13)C(c1cccc(Br)c1)Cc1cnccc1-2", "note": "(centres undefined)", "growth": "3.01% (active)"}, {"smiles": "COC(=O)c1cc(-c2cccs2)c(C#N)c(N)c1C#N", "growth": "108%"}]}]}
